{"source": "PubChem BioAssay (NCATS)", "note": "A number with no mark means an inactive call. Calls of active or inactive are those of the source. The call rests on the fitted dose curve; in most records, active means well fitted curve in the direction sought with a large enough effect; inconclusive means small, poorly fitted or top-dose-only effect, or another doubt; inactive means no such curve, though single readings can be large; an effect the other way counts as inactive or inconclusive."}
{"target": "Alpha-galactosidase (Coffea arabica) (UniProt Q42656)", "sequence (Q42656 whole entry, looked up)": "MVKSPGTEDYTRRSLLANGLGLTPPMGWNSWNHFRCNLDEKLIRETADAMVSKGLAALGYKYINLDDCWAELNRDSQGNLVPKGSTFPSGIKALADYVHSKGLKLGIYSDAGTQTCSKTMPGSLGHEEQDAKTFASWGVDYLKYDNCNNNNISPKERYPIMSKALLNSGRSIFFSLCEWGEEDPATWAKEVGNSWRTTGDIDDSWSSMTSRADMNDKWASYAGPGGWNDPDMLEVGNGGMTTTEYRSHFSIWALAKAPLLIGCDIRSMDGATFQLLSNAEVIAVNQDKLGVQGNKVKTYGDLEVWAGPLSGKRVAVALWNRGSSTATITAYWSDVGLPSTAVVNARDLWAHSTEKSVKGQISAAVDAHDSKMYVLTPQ", "assay": "Counterscreen for Glucocerebrosidase Inhibitors: qHTS Assay for Coffee Bean alpha-Galactosidase at pH 4.5 (AID 957);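 further: plate controls were enzyme alone for no effect and no enzyme for full effect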", "conditions": "purified coffee bean alpha-galactosidase, fluorogenic substrate; series mostly up to 76.9 µM; activity change, negative = inhibition: at the top concentration", "procedure,_shortened": "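Coffee bean enzyme (2 nM) with 80 uM 4-methylumbelliferyl alpha-D-galactopyranoside in 50 mM citric acid, 0.005% Tween-20, pH 4.5, 20 min at room temperature; compounds 0.7 nM–77 uM. Stopped at pH 10, fluorescence 365/440 nm; AC50 from Hill fits.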", "units": {"activity change, negative = inhibition": "%"}}
{"smiles": "Fc1cccc(/C=N\\N=C/c2cccc(F)c2)c1", "activity change, negative = inhibition": -2.22}
{"smiles": "O=C(OCCN1CCCCC1)c1c[nH]c2ccccc12", "activity change, negative = inhibition": -1.37}
{"smiles": "C[C@@H]1COc2c(N3CCN(C)CC3)c(F)cc3c(=O)c(C(=O)O)cn1c23", "activity change, negative = inhibition": -0.198}
{"smiles": "Cc1cccc([C@@H]2CN(C)CCc3c2cc(O)c(O)c3Cl)c1", "activity change, negative = inhibition": 0.923}
{"smiles": "CCCCCCCCCCCCCCC/C=C\\[C@H](O)[C@@H](NC(=O)CCCCCCCCCCCCC)OC", "note": "(tested in a mixture with another compound)", "activity change, negative = inhibition": -3.02}
{"smiles": "Cc1cc(C)c(/C=C2/C(=O)Nc3ccccc32)[nH]1", "activity change, negative = inhibition": -7.23}
{"smiles": "O=C1N=C(O)CN1/N=C\\c1ccc(-c2ccc([N+](=O)[O-])cc2)o1", "activity change, negative = inhibition": -1.46}
{"smiles": "OC[C@H]1O[C@@H](n2cnc3c(NCCc4ccccc4)ncnc32)[C@H](O)[C@H]1O", "activity change, negative = inhibition": 1.99}
{"smiles": "C=CCN1CCc2cc(O)c(O)cc2[C@H](c2ccccc2)C1", "activity change, negative = inhibition": 1.96}
{"smiles": "CC[C@]1(C)CC(=O)NC1=O", "activity change, negative = inhibition": -1.56}
{"smiles": "S=C(Nc1ccccc1)Nc1nccs1", "activity change, negative = inhibition": -0.585}
{"smiles": "Cc1c(C)c2c(c(C)c1O)CC[C@@](C)(CN1CCN(c3cc(N4CCCC4)nc(N4CCCC4)n3)CC1)O2", "activity change, negative = inhibition": -6.86}
{"smiles": "CC(C)NC[C@H](O)c1cc(O)cc(O)c1", "activity change, negative = inhibition": -0.482}
{"smiles": "CSc1nc(N)c2ncn([C@@H]3O[C@@H](COP(=O)(O)OP(=O)(O)O)[C@@H](O)[C@H]3O)c2n1", "activity change, negative = inhibition": 3.91}
{"smiles": "CCCN(CCc1ccccc1)[C@H]1CCc2c(O)cccc2C1", "activity change, negative = inhibition": -2.6}
{"smiles": "Cc1cccc(/C=C\\c2ccccc2)n1", "activity change, negative = inhibition": -4.09}
{"smiles": "C=C/C(C)=C/[C@]1(C)SC(=O)C(C)=C1O", "activity change, negative = inhibition": 3.45}
{"smiles": "CC(C)(C)c1ccc(S(=O)(=O)/C=C\\C#N)cc1", "activity change, negative = inhibition": -0.231}
{"smiles": "CN[C@@H](CC(C)C)C(=O)N[C@@H]1C(=O)N[C@H](CC(N)=O)C(=O)N[C@H]2C(=O)N[C@H]3C(=O)N[C@H](C(=O)N[C@H](C(=O)O)c4cc(O)cc(O)c4-c4cc3ccc4O)[C@H](O)c3ccc(c(Cl)c3)Oc3cc2cc(c3O[C@@H]2O[C@@H](CO)[C@@H](O)[C@@H](O)[C@H]2O[C@H]2C[C@](C)(N)[C@H](O)[C@H](C)O2)Oc2ccc(cc2Cl)[C@@H]1O", "activity change, negative = inhibition": 0.93}
{"smiles": "CC(C)(C)NC[C@H](O)c1cc(O)cc(O)c1", "activity change, negative = inhibition": 1.42}
{"smiles": "CO[C@]1(C2=NCCN2)COc2ccccc2O1", "activity change, negative = inhibition": 0.665}
{"smiles": "COC(=O)C1=C(C)NC(C)=C(C(=O)OCCN(C)Cc2ccccc2)[C@@H]1c1cccc([N+](=O)[O-])c1", "activity change, negative = inhibition": -15.8}
{"smiles": "CSc1ccc2c(c1)[C@H](N1CCN(C)CC1)Cc1ccccc1S2", "activity change, negative = inhibition": -7.71}
{"smiles": "Cc1ccc(/C(=C/CN2CCCC2)c2ccccn2)cc1", "activity change, negative = inhibition": -2.8}
{"smiles": "CC(=O)S[C@@H]1CC2=CC(=O)CC[C@@]2(C)[C@H]2CC[C@]3(C)[C@H](CC[C@@]34CCC(=O)O4)[C@H]12", "activity change, negative = inhibition": -0.574}
{"smiles": "COC(=O)[C@H](N)Cc1ccc(Cl)cc1", "activity change, negative = inhibition": -0.291}
{"smiles": "CC(C)NC[C@@H](O)COc1ccc(CCOCC2CC2)cc1", "activity change, negative = inhibition": 4.01}
{"smiles": "N[C@H](C(=O)N[C@@H]1C(=O)N2C(C(=O)O)=C(Cl)CS[C@@H]12)c1ccccc1", "activity change, negative = inhibition": -2.31}
{"smiles": "CCCC[S@@](=N)(=O)CC[C@@H](N)C(=O)O", "outcome": "inactive"}
{"smiles": "CCn1cc(C(=O)O)c(=O)c2cc(F)c(N3CCN[C@@H](C)C3)c(F)c21", "activity change, negative = inhibition": 0.454}
{"smiles": "C[C@@](N)(C(=O)O)c1ccc(C(=O)O)cc1", "activity change, negative = inhibition": 1.08}
{"smiles": "COc1ccccc1OC[C@H](O)CN1CCN(CC(=O)Nc2c(C)cccc2C)CC1", "activity change, negative = inhibition": -2.65}
{"smiles": "Cc1cccc(C)c1OC[C@@H](N)C(C)C", "activity change, negative = inhibition": -3.24}
{"smiles": "CNCC[C@H](Oc1ccccc1C)c1ccccc1", "activity change, negative = inhibition": -2.1}
{"smiles": "C[C@H](O)[C@H](O)[C@@H]1CNc2nc(N)[nH]c(=O)c2N1", "activity change, negative = inhibition": 4.72}
{"smiles": "Cc1cn([C@H]2C[C@H](N=[N+]=[N-])[C@H](CO)O2)c(=O)[nH]c1=O", "activity change, negative = inhibition": -1.78}
{"smiles": "N[C@H](Cc1ccc(Cl)cc1)C(=O)O", "activity change, negative = inhibition": 3.93}
{"smiles": "NC(N)=N[C@H](CCC(=O)O)C(=O)O", "activity change, negative = inhibition": 0.944}
{"smiles": "Cn1c(=O)c2c(nc(/C=C\\c3cccc(Cl)c3)n2C)n(C)c1=O", "activity change, negative = inhibition": -1.01}
{"smiles": "NC(=S)c1ccc[n+]([C@@H]2O[C@@H](COP(=O)([O-])OP(=O)(O)OC[C@@H]3O[C@@H](n4cnc5c(N)ncnc54)[C@@H](OP(=O)(O)O)[C@H]3O)[C@@H](O)[C@H]2O)c1", "activity change, negative = inhibition": 0.412}
{"target": "Alpha-galactosidase (Coffea arabica) (UniProt Q42656)", "assay": "Counterscreen for Glucocerebrosidase Inhibitors: qHTS Assay for Coffee Bean alpha-Galactosidase at pH 5.9 (AID 998);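 further: plate controls were uninhibited enzyme for no effect and no-enzyme basal signal for full effect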", "conditions": "coffee bean alpha-galactosidase enzyme assay; series mostly up to 76.9 µM; activity, negative = inhibition: at the top concentration", "procedure,_shortened": "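Green coffee bean enzyme (2 nM final) was incubated with compounds (0.7 nM–77 uM) and 4-methylumbelliferyl alpha-D-galactopyranoside (80 uM) in citrate buffer pH 5.9, 20 min at room temperature. High-pH stop; fluorescence 365/440 nm; AC50 from Hill fits.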", "units": {"activity, negative = inhibition": "%"}}
{"smiles": "Fc1cccc(/C=N\\N=C/c2cccc(F)c2)c1", "activity, negative = inhibition": 0.312}
{"smiles": "O=C(OCCN1CCCCC1)c1c[nH]c2ccccc12", "activity, negative = inhibition": 0.836}
{"smiles": "C[C@@H]1COc2c(N3CCN(C)CC3)c(F)cc3c(=O)c(C(=O)O)cn1c23", "activity, negative = inhibition": -0.165}
{"smiles": "Cc1cccc([C@@H]2CN(C)CCc3c2cc(O)c(O)c3Cl)c1", "activity, negative = inhibition": 1.23}
{"smiles": "CCCCCCCCCCCCCCC/C=C\\[C@H](O)[C@@H](NC(=O)CCCCCCCCCCCCC)OC", "note": "(tested in a mixture with another compound)", "activity, negative = inhibition": -0.383}
{"smiles": "Cc1cc(C)c(/C=C2/C(=O)Nc3ccccc32)[nH]1", "activity, negative = inhibition": -5.13}
{"smiles": "O=C1N=C(O)CN1/N=C\\c1ccc(-c2ccc([N+](=O)[O-])cc2)o1", "activity, negative = inhibition": -4.63}
{"smiles": "OC[C@H]1O[C@@H](n2cnc3c(NCCc4ccccc4)ncnc32)[C@H](O)[C@H]1O", "activity, negative = inhibition": 1.26}
{"smiles": "C=CCN1CCc2cc(O)c(O)cc2[C@H](c2ccccc2)C1", "activity, negative = inhibition": -4.15}
{"smiles": "CC[C@]1(C)CC(=O)NC1=O", "activity, negative = inhibition": -0.16}
{"smiles": "S=C(Nc1ccccc1)Nc1nccs1", "activity, negative = inhibition": 1.1}
{"smiles": "Cc1c(C)c2c(c(C)c1O)CC[C@@](C)(CN1CCN(c3cc(N4CCCC4)nc(N4CCCC4)n3)CC1)O2", "activity, negative = inhibition": -8.49}
{"smiles": "CC(C)NC[C@H](O)c1cc(O)cc(O)c1", "activity, negative = inhibition": -1.4}
{"smiles": "CSc1nc(N)c2ncn([C@@H]3O[C@@H](COP(=O)(O)OP(=O)(O)O)[C@@H](O)[C@H]3O)c2n1", "activity, negative = inhibition": -2.04}
{"smiles": "CCCN(CCc1ccccc1)[C@H]1CCc2c(O)cccc2C1", "activity, negative = inhibition": -0.805}
{"smiles": "Cc1cccc(/C=C\\c2ccccc2)n1", "activity, negative = inhibition": -0.734}
{"smiles": "C=C/C(C)=C/[C@]1(C)SC(=O)C(C)=C1O", "activity, negative = inhibition": 2.72}
{"smiles": "CC(C)(C)c1ccc(S(=O)(=O)/C=C\\C#N)cc1", "activity, negative = inhibition": -1.44}
{"smiles": "CN[C@@H](CC(C)C)C(=O)N[C@@H]1C(=O)N[C@H](CC(N)=O)C(=O)N[C@H]2C(=O)N[C@H]3C(=O)N[C@H](C(=O)N[C@H](C(=O)O)c4cc(O)cc(O)c4-c4cc3ccc4O)[C@H](O)c3ccc(c(Cl)c3)Oc3cc2cc(c3O[C@@H]2O[C@@H](CO)[C@@H](O)[C@@H](O)[C@H]2O[C@H]2C[C@](C)(N)[C@H](O)[C@H](C)O2)Oc2ccc(cc2Cl)[C@@H]1O", "activity, negative = inhibition": 0.891}
{"smiles": "CC(C)(C)NC[C@H](O)c1cc(O)cc(O)c1", "activity, negative = inhibition": 3.3}
{"smiles": "CO[C@]1(C2=NCCN2)COc2ccccc2O1", "activity, negative = inhibition": -2.37}
{"smiles": "COC(=O)C1=C(C)NC(C)=C(C(=O)OCCN(C)Cc2ccccc2)[C@@H]1c1cccc([N+](=O)[O-])c1", "activity, negative = inhibition": -11.1}
{"smiles": "CSc1ccc2c(c1)[C@H](N1CCN(C)CC1)Cc1ccccc1S2", "activity, negative = inhibition": -5.75}
{"smiles": "Cc1ccc(/C(=C/CN2CCCC2)c2ccccn2)cc1", "activity, negative = inhibition": -0.486}
{"smiles": "CC(=O)S[C@@H]1CC2=CC(=O)CC[C@@]2(C)[C@H]2CC[C@]3(C)[C@H](CC[C@@]34CCC(=O)O4)[C@H]12", "activity, negative = inhibition": -0.724}
{"smiles": "COC(=O)[C@H](N)Cc1ccc(Cl)cc1", "activity, negative = inhibition": -0.382}
{"smiles": "CC(C)NC[C@@H](O)COc1ccc(CCOCC2CC2)cc1", "activity, negative = inhibition": -0.284}
{"smiles": "N[C@H](C(=O)N[C@@H]1C(=O)N2C(C(=O)O)=C(Cl)CS[C@@H]12)c1ccccc1", "activity, negative = inhibition": 0.0245}
{"smiles": "CCCC[S@@](=N)(=O)CC[C@@H](N)C(=O)O", "outcome": "inactive"}
{"smiles": "CCn1cc(C(=O)O)c(=O)c2cc(F)c(N3CCN[C@@H](C)C3)c(F)c21", "activity, negative = inhibition": 1.87}
{"smiles": "C[C@@](N)(C(=O)O)c1ccc(C(=O)O)cc1", "activity, negative = inhibition": -0.265}
{"smiles": "COc1ccccc1OC[C@H](O)CN1CCN(CC(=O)Nc2c(C)cccc2C)CC1", "activity, negative = inhibition": -0.989}
{"smiles": "Cc1cccc(C)c1OC[C@@H](N)C(C)C", "activity, negative = inhibition": -1.36}
{"smiles": "CNCC[C@H](Oc1ccccc1C)c1ccccc1", "activity, negative = inhibition": 0.483}
{"smiles": "C[C@H](O)[C@H](O)[C@@H]1CNc2nc(N)[nH]c(=O)c2N1", "activity, negative = inhibition": 1.93}
{"smiles": "Cc1cn([C@H]2C[C@H](N=[N+]=[N-])[C@H](CO)O2)c(=O)[nH]c1=O", "activity, negative = inhibition": -0.377}
{"smiles": "N[C@H](Cc1ccc(Cl)cc1)C(=O)O", "activity, negative = inhibition": 6.4}
{"smiles": "NC(N)=N[C@H](CCC(=O)O)C(=O)O", "activity, negative = inhibition": 5.36}
{"smiles": "Cn1c(=O)c2c(nc(/C=C\\c3cccc(Cl)c3)n2C)n(C)c1=O", "activity, negative = inhibition": -1.88}
{"smiles": "NC(=S)c1ccc[n+]([C@@H]2O[C@@H](COP(=O)([O-])OP(=O)(O)OC[C@@H]3O[C@@H](n4cnc5c(N)ncnc54)[C@@H](OP(=O)(O)O)[C@H]3O)[C@@H](O)[C@H]2O)c1", "activity, negative = inhibition": 0.0178}
